Measurements reported in PubChem BioAssay AID623926 (Vanderbilt Specialized Chemistry Center, 2012).
Active and inactive are the calls of the source.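 The calls were made as follows: active = compound whose M3 calcium response shifts with concentration, judged dose-dependent by the depositor; inactive = the rest, no dose-dependent response.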

Target: Muscarinic acetylcholine receptor M3 (Homo sapiens) (UniProt P20309)
Assay: human M3 receptor positive allosteric modulation, SAR follow-up, selectivity assay for M4 PAM optimization, CHO cells, calcium flux (AID 623926)
Settings: CHO hM3 cells, Fluo-4 calcium flux, ACh EC20; series mostly up to 30 µM; % ACh max response: at the top concentration

outcome, inactive:
Cc1nc2sc(C(=O)NCc3ccccc3)c(N)c2c(C)c1Cl
Cc1nc2sc(C(=O)NCc3ccc4c(c3)OCO4)c(N)c2c(C)c1Cl
Cc1nc2sc(C(=O)NCc3ccncc3)c(N)c2c(C)c1Cl
Cc1nc2sc(C(=O)NCc3cccnc3)c(N)c2c(C)c1Cl

% ACh max response, inactive:
Cc1nc2sc(C(=O)NCc3ccncn3)c(N)c2c(C)c1Cl 15.1
COc1ccc(C)c2sc(NC(=O)c3ccncc3)nc12 20.8
Cc1nc2sc(C(=O)NC3CC3)c(N)c2c(C)c1Cl 18.7
Cc1nc2sc(C(=O)NCc3cccc(F)c3F)c(N)c2c(C)c1Cl 8.6
Cc1nc2sc(C(=O)NCCc3ccncc3)c(N)c2c(C)c1Cl 28.6
Cc1nc2sc(C(=O)NCc3nccs3)c(N)c2c(C)c1Cl 29.5
